# According to PubChem BioAssay (EPA / NIEHS):
# Some structures have more than one record in an assay (separate samples or runs), and their calls can disagree. Active and inactive are the calls of the source. The calls were made as follows: active = hit-call score of the fitted dose curve at least 0.9, where 1 is the maximum; inactive = score below 0.9.
# Test: ATG_VDRE_CIS: Attagene CIS-FACTORIAL HepG2 Assay for human Vitamin D Receptor Element (VDRE) (AID 2282968)
# Details: HepG2 VDRE cis-reporter transcription, actives raise or lower the signal
# Protocol: ATG_CIS is a cell-based, multiplexed-readout assay that uses HepG2, a human liver cell line, with measurements taken at 24 hours after chemical dosing in a 24-well plate.ATG_VDRE_CIS is one of 52 assay component(s) measured or calculated from the ATG_CIS assay. It is designed to make measurements of mRNA induction, a form of inducible reporter, as detected with fluorescence intensity signals by Reverse transcription polymerase chain reaction (RT-PCR) and Capillary electrophoresis technology.Data from the assay component ATG_VDRE_CIS was analyzed into 1 assay endpoint. This assay endpoint, ATG_VDRE_CIS, was analyzed with bidirectional fitting relative to DMSO as the negative control and baseline of activity. Using a type of inducible reporter, measures of mRNA for gain or loss-of-signal activity can be used to understand the reporter gene at the transcription factor-level as they relate to the gene VDR. Furthermore, this assay endpoint can be referred to as a primary readout, because this assay has produced multiple assay endpoints where this one serves a reporter gene function. To generalize the intended target to other relatable targets, this assay endpoint is annotated to the nuclear receptor intended target family, where the subfamily is non-steroidal.
# Human liver HepG2 cells are transiently transfected with multiple reporter transcription units (MRTUs) in 6-well plates using FuGene 6 reagent (Roche; 3 ml FuGene/1 mg DNA). The MRTU constructs are regulated by a cis-regulating element (promoter). […] A major difference between the CIS and TRANS system is that in CIS activities of endogenous TFs are measured, whereas the TRANS assay evaluates changes in activities of exogenous, chimeric NR-Gal4 proteins. […] At the end of 24 hour incubation, total RNA was isolated using TriZol reagent (Invitrogen). The isolated RNA is then reverse-transcribed using oligo(dT) primer and Mo-MLV reverse transcriptase (Invitrogen) with DNAse I (Ambion) treatment for 30 min. The one-tenth of the produced cDNA was amplified by PCR using Taq DNA polymerase (Invitrogen) and two reporter sequence-specific primers. The PCR products were fluorescently labeled by primer extension with 6-arboxyfluorescein (6-FAM) 5'-labeled reporter sequence-specific primer (2 min at 95 C, 20 s at 68 C and 10 min at 72 C) and these products were digested with 5U of HpaI (New England Biolabs) for 2h at 37 C. The fragments were purified using Qiaquick PCR columns (Qiagen), analyzed on an ABI 3130xL genetic analyzer (Applied Biosystems) with peak positions identified by using a set of X-rhodamine (ROX)-labeled MapMarker1000 molecular weight standards (BioVentures). The raw capillary electrophoresis data was processed using Attagraph software (Attagene).
Compound,outcome,AC50
CCCCC/C=C\C=C\C(=O)OCC,inactive,–
O=C(c1ccc(OCCN2CCCCC2)cc1)c1c(-c2ccc(O)cc2)sc2cc(O)ccc12,inactive,–
CCOC(=O)CC(C)C,inactive,–
C=CCCCCCCCCC(=O)OCC,inactive,–
CCC(C)C1CCCCC1=O (stereo not given),inactive,–
CCOCC(C)O (stereo not given),inactive,–
FC(F)(F)c1ccc(Cl)c(Cl)c1,inactive,–
O=c1cc[nH]cc1,inactive,–
CCCO[Si](OCCC)(OCCC)OCCC,inactive,–
O=S(=O)(O)CCCN1CCOCC1,inactive,–
CC(O)CN (stereo not given),inactive,–
CCn1cc(C(=O)O)c(=O)c2ccc(C)nc21,inactive,–
CCC(C)COC(=O)CC(C)C (stereo not given),inactive,–
CCCCCCCCCCO[C@@H]1O[C@H](CO)[C@@H](O)[C@H](O)[C@H]1O,inactive,–
O=C1OC2(c3ccc(O)cc3Oc3cc(O)ccc32)c2ccccc21,inactive,–
CN(C)CCC=C1c2ccccc2CCc2ccccc21,–,23.7 µM (active)
CCCCCCCCCC(=O)OCC,–,44.1 µM (active)
CCCCOCCOCCO,inactive,–
C[N+](C)(C)CCO,inactive,–
CC(=O)C1=C(C)[C@@H]2C[C@@]3(C1)[C@H](C)CC[C@H]3C2(C)C,–,161 µM (active)

Compound,outcome,AC50
CCCCCCCCCCCCOCCOS(=O)(=O)O,inactive,–
Cc1ccc(C(C)(C)O)cc1,inactive,–
O=C(OCc1ccccc1)c1ccccc1O,inactive,–
O=C(O)c1cccc(Cl)n1,inactive,–
CC(=O)C1C(=O)C=C(C)OC1=O (stereo not given),inactive,–
CCC(=O)OC/C=C(\C)CCC=C(C)C,inactive,–
COC(=O)c1cccc(C(=O)OC)c1,inactive,–
NCCN1CCNCC1,inactive,–
CC(C)(C)c1ccc(S)cc1,inactive,–
O=S(=O)(O)c1cc(S(=O)(=O)O)c2c(N=Nc3ccccc3)c(O)ccc2c1,inactive,–
O=C(O)CS,inactive,–
CCC(C)(CCCC(C)C)OC(C)=O (stereo not given),inactive,–
CCCCCC#CC(=O)OC,inactive,–
CCC(=O)OCC=Cc1ccccc1,inactive,–
CC/C=C\C#N,inactive,–
N=C1N=C(N)c2ccccc21,inactive,–
C=C1CC[C@H]2O[C@]2(C)CC[C@@H]2[C@@H]1CC2(C)C,inactive,–
CCC(C)(C)C1CCC(OC)CC1 (stereo not given),inactive,–
O=C(O)c1ccco1,inactive,–
ClCCOCCOCCCl,inactive,–
